PubChem BioAssay (NCATS)
Records with an inconclusive call do not appear. Activity calls are given as the source filed them. Calls follow the shape of the dose curve; as a rule, active = well fitted cell-killing curve with a large enough effect; inconclusive = small, poorly fitted or top-dose-only effect, or effect the other way; inactive = no such curve, though single readings can be large or run the other way.

Experiments:
[1] = Quantitative High-Throughput drug screen in 47 multiple myeloma cell lines against the NCATS MIPE library collection: OCIMY1_PLB cell viability assay (AID 1918979); also: nearly all actives have a fitted effect of over 35% in size;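 as to viability: 100% = DMSO-only wells and 0% = cell-free media-only wells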
Method in brief: (§1)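 500 cells/well; MIPE 4.0 drugs pin-transferred; 48 h, 37C, 5% CO2. CellTiter-Glo, 5 min RT, luminescence. Controls: DMSO 100%, media 0%.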

[2] = Quantitative High-Throughput drug screen in 47 multiple myeloma cell lines against the NCATS MIPE library collection: MM1S_ATCC cell viability assay (AID 1918980); also: nearly all actives have a fitted effect of over 45% in size
Method in brief: as §1

[3] = Quantitative High-Throughput drug screen in 47 multiple myeloma cell lines against the NCATS MIPE library collection: MM1R_ATCC cell viability assay (AID 1918981); also: nearly all actives have a fitted effect of over 35% in size
Method in brief: as §1

[4] = Quantitative High-Throughput drug screen in 47 multiple myeloma cell lines against the NCATS MIPE library collection: KMS28PE_JCRB cell viability assay (AID 1918983); also: nearly all actives have a fitted effect of over 35% in size
Method in brief: as §1

[5] = Quantitative High-Throughput drug screen in 47 multiple myeloma cell lines against the NCATS MIPE library collection: KMS34_JCRB cell viability assay (AID 1918985); also: nearly all actives have a fitted effect of over 40% in size
Method in brief: as §1

[6] = Quantitative High-Throughput drug screen in 47 multiple myeloma cell lines against the NCATS MIPE library collection: OCIMY7_PLB cell viability assay (AID 1918987); conditions: OCI-MY7 myeloma viability, CellTiter-Glo ATP, 48 h; viability (% of DMSO): at 45.8 µM (top of the series); also: nearly all actives have a fitted effect of over 65% in size
Method in brief: as §1

[7] = Quantitative High-Throughput drug screen in 47 multiple myeloma cell lines against the NCATS MIPE library collection: OCIMY5_PLB cell viability assay (AID 1918988); also: nearly all actives have a fitted effect of over 65% in size
Method in brief: as §1

[8] = Quantitative High-Throughput drug screen in 47 multiple myeloma cell lines against the NCATS MIPE library collection: OPM1_PLB cell viability assay (AID 1918989); also: nearly all actives have a fitted effect of over 40% in size
Method in brief: as §1

[9] = Quantitative High-Throughput drug screen in 47 multiple myeloma cell lines against the NCATS MIPE library collection: U266_ATCC cell viability assay (AID 1919864); also: nearly all actives have a fitted effect of over 35% in size
Method in brief: as §1

[10] = Quantitative High-Throughput drug screen in 47 multiple myeloma cell lines against the NCATS MIPE library collection: XG6_PLB cell viability assay (AID 1919865); also: nearly all actives have a fitted effect of over 40% in size
Method in brief: as §1

[11] = Quantitative High-Throughput drug screen in 47 multiple myeloma cell lines against the NCATS MIPE library collection: XG1_PLB cell viability assay (AID 1919866); also: nearly all actives have a fitted effect of over 35% in size
Method in brief: as §1

[12] = Quantitative High-Throughput drug screen in 47 multiple myeloma cell lines against the NCATS MIPE library collection: UTMC2_PLB cell viability assay (AID 1919868); conditions: CellTiter-Glo ATP luminescence, 48 h; viability (% of DMSO control): at 45.8 µM (top of the series); also: nearly all actives have a fitted effect of over 55% in size
Method in brief: as §1

[13] = Quantitative High-Throughput drug screen in 47 multiple myeloma cell lines against the NCATS MIPE library collection: PE2_PLB cell viability assay (AID 1919869); also: nearly all actives have a fitted effect of over 35% in size
Method in brief: as §1

[14] = Quantitative High-Throughput drug screen in 47 multiple myeloma cell lines against the NCATS MIPE library collection: PCM6_Riken cell viability assay (AID 1919870); also: nearly all actives have a fitted effect of over 30% in size
Method in brief: as §1

[15] = Quantitative High-Throughput drug screen in 47 multiple myeloma cell lines against the NCATS MIPE library collection: RPMI8226_ATCC cell viability assay (AID 1919871); also: nearly all actives have a fitted effect of over 30% in size
Method in brief: as §1

[16] = Quantitative High-Throughput drug screen in 47 multiple myeloma cell lines against the NCATS MIPE library collection: OPM2_DSMZ cell viability assay (AID 1919872); also: nearly all actives have a fitted effect of over 30% in size
Method in brief: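 Primary qHTS used for cherry-picking: cells at 500/well, library compounds for 48 h (37C, 5% CO2), luminescent ATP assay.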

[17] = Quantitative High-Throughput drug screen in 47 multiple myeloma cell lines against the NCATS MIPE library collection: LP1_DSMZ cell viability assay (AID 1918982); also: nearly all actives have a fitted effect of over 35% in size
Method in brief: as §1

[18] = Quantitative High-Throughput drug screen in 47 multiple myeloma cell lines against the NCATS MIPE library collection: VP6_DJ cell viability assay (AID 1919867); also: nearly all actives have a fitted effect of over 40% in size
Method in brief: as §1

[19] = Quantitative High-Throughput drug screen in 47 multiple myeloma cell lines against the NCATS MIPE library collection: L363_DSMZ cell viability assay (AID 1918984); also: nearly all actives have a fitted effect of over 40% in size
Method in brief: as §1

[20] = Quantitative High-Throughput drug screen in 47 multiple myeloma cell lines against the NCATS MIPE library collection: SKMM1_PLB cell viability assay (AID 1919863); conditions: SKMM1 myeloma viability, CellTiter-Glo ATP, 48 h; viability: stronger effect = lower value; also: nearly all actives have a fitted effect of over 35% in size
Method in brief: as §1
Potency is read from the fitted curve at half-maximal effect.

Cc1ccc2nc(NCCN)c3ncc(C)n3c2c1
active: Potency [1] 14800 nM | Potency [2] 1660 nM | Potency [3] 3320 nM | Potency [4] 4180 nM | Potency [5] 8330 nM | Potency [6] 6620 nM | Potency [7] 1320 nM | Potency [8] 13200 nM | Potency [9] 3720 nM | Potency [10] 1870 nM | Potency [11] 2350 nM | Potency [12] 4690 nM | Potency [13] 9350 nM | Potency [14] 2640 nM | Potency [15] 6620 nM | Potency [16] 11800 nM

CN1C(C(=O)Nc2ccccn2)=C(O)c2sc(Cl)cc2S1(=O)=O
active: Potency [2] 5260 nM | Potency [17] 4690 nM | Potency [4] 4690 nM | Potency [5] 2960 nM | Potency [6] 1320 nM | Potency [8] 4180 nM | Potency [9] 4180 nM | Potency [10] 2090 nM | Potency [11] 1660 nM | Potency [18] 3320 nM | Potency [13] 3720 nM | Potency [14] 2640 nM
inactive: Potency [1] | Potency [16]

Oc1ccc(-c2ccc(-c3cc(Nc4cccc(CNC5CC5)c4)n[nH]3)cc2)c(O)c1
active: Potency [1] 9350 nM | Potency [2] 1660 nM | Potency [3] 2350 nM | Potency [4] 5260 nM | Potency [19] 148 nM | Potency [5] 4180 nM | Potency [7] 1480 nM | Potency [8] 1050 nM | Potency [20] 5260 nM | Potency [9] 5260 nM | Potency [10] 418 nM | Potency [11] 526 nM | Potency [18] 743 nM | Potency [12] 1320 nM | Potency [13] 1320 nM | Potency [14] 590 nM | Potency [15] 9350 nM

CCc1c(O)cc(O)c(C(=O)c2ccc(OCCN3CCOCC3)c(OC)c2)c1CC(=O)N(CCOC)CCOC
active: Potency [1] 16600 nM | Potency [2] 1480 nM | Potency [3] 1180 nM | Potency [4] 1180 nM | Potency [5] 1660 nM | Potency [6] 3320 nM | Potency [8] 662 nM | Potency [20] 1320 nM | Potency [9] 1050 nM | Potency [10] 1480 nM | Potency [11] 1180 nM | Potency [18] 1180 nM | Potency [12] 935 nM | Potency [13] 833 nM | Potency [14] 1320 nM

C[C@H](CCC(=O)O)[C@H]1CC[C@H]2[C@@H]3[C@H](O)C[C@@H]4C[C@H](O)CC[C@]4(C)[C@@H]3CC[C@]12C
inactive: Potency [1] | Potency [2] | Potency [17] | Potency [4] | Potency [19] | Potency [5] | Potency [8] | viability [20] 131% | Potency [10] | Potency [11] | Potency [13] | Potency [14] | Potency [15] | Potency [16]

N=c1ccn2c(n1)O[C@H]1[C@@H](O)[C@@H](CO)O[C@H]12
inactive: Potency [1] | Potency [17] | Potency [4] | Potency [13] | Potency [15] | Potency [16]
active: Potency [2] 2640 nM | Potency [20] 148 nM | Potency [9] 18700 nM | Potency [11] 5900 nM | Potency [18] 18700 nM | Potency [12] 14800 nM

COC1=C2C[C@@H](C)C[C@H](OC)[C@@H](O)[C@@H](C)C=C(C)[C@H](OC(N)=O)[C@@H](OC)C=CC=C(C)C(=O)NC(=CC1=O)C2=O
active: Potency [1] 166 nM | Potency [2] 59 nM | Potency [3] 37.2 nM | Potency [4] 132 nM | Potency [19] 7430 nM | Potency [5] 166 nM | Potency [8] 418 nM | Potency [20] 2090 nM | Potency [9] 132 nM | Potency [10] 332 nM | Potency [11] 209 nM | Potency [12] 209 nM | Potency [13] 296 nM | Potency [14] 148 nM | Potency [15] 105 nM | Potency [16] 332 nM

CCOc1cc2c(c(F)c1OCC)C(=N)N(CC(=O)c1cc(N3CCOCC3)c(OC)c(C(C)(C)C)c1)C2
active: Potency [1] 20900 nM | Potency [2] 14800 nM | Potency [3] 20900 nM | Potency [4] 20900 nM | Potency [5] 23500 nM | Potency [6] 7430 nM | Potency [7] 16600 nM | Potency [8] 14800 nM | Potency [20] 20900 nM | Potency [10] 9350 nM | Potency [11] 8330 nM | Potency [18] 9350 nM | Potency [13] 20900 nM | Potency [14] 7430 nM | Potency [15] 18700 nM | Potency [16] 18700 nM

CO[C@@H]1[C@@H](O)[C@H](O)[C@@H](n2c3c(Cl)cccc3c3c4c(c5c6cccc(Cl)c6[nH]c5c32)C(=O)NC4=O)O[C@@H]1CO
active: Potency [1] 2350 nM | Potency [2] 372 nM | Potency [17] 6620 nM | Potency [4] 1320 nM | Potency [19] 1050 nM | Potency [5] 1320 nM | Potency [6] 148 nM | Potency [7] 2090 nM | Potency [8] 2090 nM | Potency [20] 2350 nM | Potency [9] 1480 nM | Potency [10] 74.3 nM | Potency [11] 166 nM | Potency [12] 235 nM | Potency [13] 1050 nM | Potency [14] 1480 nM | Potency [15] 2350 nM | Potency [16] 5900 nM

COc1cccc2c1C(=O)c1c(O)c3c(c(O)c1C2=O)C[C@@](O)(C(=O)CO)C[C@@H]3O[C@H]1C[C@H](N)[C@@H](O)[C@H](C)O1
active: Potency [1] 1660 nM | Potency [2] 66.2 nM | Potency [17] 1870 nM | Potency [4] 526 nM | Potency [19] 1870 nM | Potency [5] 743 nM | Potency [6] 2090 nM | Potency [7] 526 nM | Potency [8] 743 nM | Potency [9] 1320 nM | Potency [10] 148 nM | Potency [11] 526 nM | Potency [18] 935 nM | Potency [12] 118 nM | Potency [13] 148 nM | Potency [14] 209 nM | Potency [15] 935 nM
